According to PubChem BioAssay (NCI):
The panel holds about 79,000 compounds, 15% with a hit somewhere; the sample as a whole holds those more often. No stated cut-off is given here; in the data, active means growth inhibition above about 70%; inactive means the rest.

How the values were obtained:
[1] = NCI Yeast Anticancer Drug Screen. Data for the rad50 strain (AID 155);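 further: 0% = growth of vehicle-only cultures of the same strain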; conditions: S. cerevisiae rad50 strain growth inhibition; at 50.0 µM; active compounds read high
Summary of the method: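 Inhibition values express reduced yeast growth in compound-treated cultures relative to vehicle-treated controls.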

[2] = NCI Yeast Anticancer Drug Screen. Data for the mec2-1 strain (AID 157); conditions: S. cerevisiae mec2-1 strain, at 50.0 µM, active compounds read high
Summary of the method: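 Compounds were applied to mec2-1 yeast cells. Their growth was then compared with that of vehicle-treated cultures to give growth inhibition.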

[3] = NCI Yeast Anticancer Drug Screen. Data for the sgs1 mgt1 strain (AID 161);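 further: 0% = growth of cultures given vehicle only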; conditions: S. cerevisiae sgs1 mgt1 strain, at 50.0 µM, active compounds read high
Summary of the method: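 This yeast growth screen uses a strain with defined DNA-repair lesions; compound-treated growth is compared with vehicle-treated growth.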

[4] = NCI Yeast Anticancer Drug Screen. Data for the cln2 rad14 strain (AID 165);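 further: 0% = growth equal to vehicle treated cultures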; conditions: S. cerevisiae cln2 rad14 strain, at 50.0 µM, active compounds read high
Summary of the method: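 Strain: cln2 rad14 yeast, altered in cell cycle control and DNA damage repair. Read-out: growth inhibition vs vehicle.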

[5] = NCI Yeast Anticancer Drug Screen. Data for the bub3 strain (AID 167); conditions: S. cerevisiae bub3 mutant strain, at 50.0 µM, active compounds read high
Summary of the method: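 Steps: expose the mutant yeast strain to compound; grow alongside vehicle-treated cultures; measure growth; express inhibition against the vehicle cultures.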

[6] = NCI Yeast Anticancer Drug Screen. Data for the mlh1 rad18 strain (AID 175); conditions: S. cerevisiae mlh1 rad18 strain growth inhibition; at 50.0 µM; active compounds read high
Summary of the method: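 A repair-deficient yeast strain is exposed to test compound, and growth is scored relative to vehicle-treated controls.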

Measured: growth inhibition

COC1OCC(OS(C)(=O)=O)C(NC(C)=O)C1OS(C)(=O)=O (configuration not stated)
inactive: [1] -13.9% | [2] -2.85% | [3] -3.05% | [4] -19.2% | [5] 0.45% | [6] 2.25%

CCOC(=O)CCC(C(=O)OCC)C(C)C(=O)OCC (configuration not stated)
inactive: [1] -25.4% | [2] -19.1% | [3] -25.8% | [4] -11.7% | [5] 4.1% | [6] -15.2%

CC(=O)Nc1ccc(S(=O)(=O)NNC(=O)C(=O)Nc2cccc(Cl)c2)cc1
inactive: [1] -12.5% | [2] -21.4% | [3] -18.2% | [4] 16.4% | [5] -0.1% | [6] -1.6%

Cc1ccnc(NCc2ccccn2)c1
inactive: [1] 6.7% | [2] 3.85% | [3] 17.4% | [4] -0.15% | [5] 1.3% | [6] -1.5%

Nc1[nH]c(=S)[nH]c(=O)c1N=Cc1ccc2c(c1)OCO2
inactive: [1] 13.2% | [2] 10% | [3] 61.4% | [4] 12.7% | [5] 16.2% | [6] 9.7%

O=[N+]([O-])c1cc(Br)ccc1N1CCCC1
inactive: [1] -8.7% | [2] 4.2% | [3] 4.05% | [4] -11.7% | [5] -2.3% | [6] -6.85%

Oc1ccc(Br)cc1C(c1ccc2c(c1)OCO2)N1CCOCC1 (configuration not stated)
inactive: [1] 8.65% | [2] 14.3% | [3] -7.8% | [4] 14.4% | [5] 1.45% | [6] 15.5%

Cc1c(C(=O)O)[nH]c2c(Cl)ccc(C)c2c1=O
inactive: [1] -34.2% | [2] -9.15% | [3] 9.5% | [4] -44.5% | [5] 9.8% | [6] 4.75%

O=C(CCCCl)c1ccccc1
inactive: [1] 0.75% | [2] -4% | [3] -18.1% | [4] 2.35% | [5] -7.1% | [6] -2.6%

CCOC(=O)C(C)(C(C)=O)c1nc(=S)[nH]c(=S)[nH]1 (configuration not stated)
inactive: [1] 4.2% | [2] 7.55% | [3] 2.1% | [4] -19.8% | [5] 7.25% | [6] -5.1%

CCOC1(C)OC2OC(COC(C)=O)C(OC(C)=O)C(OC(N)=O)C2O1 (configuration not stated)
inactive: [1] -11.8% | [2] 0.05% | [3] -5.75% | [4] -34% | [5] -1.15% | [6] 15.2%

Nc1ncnc2c1ncn2C(=O)NC12CC3CC(CC(C3)C1)C2
inactive: [1] 9.75% | [2] 14.6% | [3] 8.7% | [4] 18.1% | [5] 8.25% | [6] -8.2%

NC1=NN(c2ccccc2)C(=O)/C1=C\n1c(=S)[nH]c2ccccc21
inactive: [1] -22.4% | [2] -19.9% | [3] -39.6% | [4] -16.3% | [5] -25.4% | [6] -26.6%

O=C(O)Cc1ccc2ccccc2c1Br
inactive: [1] -8.5% | [2] 13.1% | [3] 1.8% | [4] 22.8% | [5] -8.6% | [6] 14.3%

COc1cc(C=O)cc(Br)c1O
inactive: [1] 13.3% | [2] -3.55% | [3] 34.1% | [4] -8.45% | [5] -19.7% | [6] 34.4%

CC1C=CC(C)S(=O)N1C(=O)Cc1ccccc1 (configuration not stated)
inactive: [1] -2.6% | [2] -14.6% | [3] -9.35% | [4] -16.9% | [5] -25.5% | [6] -19.6%

CCCCNC(=O)CSc1cc(Cl)c(Cl)cc1Cl
inactive: [1] 15.2% | [2] 9.1% | [3] 16.6% | [4] 19.1% | [5] 25.6% | [6] 13.2%

NC(=O)c1ccc[n+](CCCCCCCCCCC(=O)[O-])c1
inactive: [1] -7% | [2] 7.05% | [3] 0.8% | [4] -15% | [5] 4.75% | [6] 1.95%

N#C/C(=C\n1c(=S)[nH]c2ccccc21)c1nc2ccccc2s1
inactive: [1] -2.85% | [2] -4.45% | [3] -9.15% | [4] -4.15% | [5] 4.25% | [6] 36.8%

COC(=O)/C(C)=C/C=C/C(OC)C(OC(N)=O)/C(C)=C/C(C)C(O)C(CC(C)CC1=C(N)C(=O)C=C(N)C1=O)OC (configuration not stated)
inactive: [1] 9.4% | [2] 10.3% | [3] -6.8% | [4] 46.9% | [5] 5.9% | [6] -18%

Cc1cc2c(C(C)C)c(O)c(O)c(C=Nc3ccccc3)c2c(O)c1-c1c(C)cc2c(C(C)C)c(O)c(O)c(C=Nc3ccccc3)c2c1O
inactive: [1] 1.45% | [2] 34% | [3] 49.6% | [4] -23% | [5] -2.3% | [6] 52.8%

CC(NCCOc1ccccc1)c1ccccc1 (configuration not stated)
inactive: [1] 9.1% | [2] 33.4% | [3] 3.2% | [4] 10.7% | [5] -0.75% | [6] 9.25%

COC(=O)c1cccc(C(=O)CC(=O)c2ccccc2)c1
inactive: [1] 18.6% | [2] 12.7% | [3] 8.1% | [4] 12.3% | [5] 11.2% | [6] 11.6%

COC(=O)[C@H]1O[C@H]1c1cccc[n+]1[O-]
inactive: [1] 10.1% | [2] -2.4% | [3] 3.9% | [4] -24.6% | [5] 9.3% | [6] -0.9%

Cc1cc(CSCCc2nc3ccccc3[nH]2)c(O)c(CSCCc2nc3ccccc3[nH]2)c1
inactive: [1] 15.1% | [2] 3.8% | [3] 5.55% | [4] -42% | [5] -6.65% | [6] 14.4%

COc1ccc(-n2nnnc2C2(Nc3ccccc3)CCN(Cc3ccccc3)CC2)cc1
inactive: [1] -22.4% | [2] -8.4% | [3] -1.4% | [4] 2.65% | [5] -2.15% | [6] 10.4%

O=C(O)/C=C\C(=O)Nc1ccc(S(=O)(=O)Nc2nccs2)cc1
inactive: [1] -0.8% | [2] -3.45% | [3] -15.2% | [4] 2.6% | [5] 1.6% | [6] -10.1%

COc1ccc(CC(N)C(N)=O)cc1 (configuration not stated)
inactive: [1] -6.25% | [2] -0.65% | [3] -4% | [4] -12% | [5] -0.3% | [6] 6.5%

COc1ccc2oc(=O)c(-c3csc(-c4ccccc4)n3)cc2c1
inactive: [1] 13.6% | [2] 5.85% | [3] -5.5% | [4] 1.25% | [5] -24.4% | [6] -45.2%

CC1(C)OC2OC(C3CC3)C(O)C2O1 (configuration not stated)
inactive: [1] -4.1% | [2] 4.75% | [3] 3% | [4] -36.1% | [5] 11.9% | [6] -1.85%

O=CNc1cc([N+](=O)[O-])ccc1OCc1ccccc1
inactive: [1] 13.6% | [2] 1.6% | [3] -0.75% | [4] 4.6% | [5] 12.2% | [6] -21.9%

CCCCCCC(O)CCCCCCCCCCC(=O)O (configuration not stated)
inactive: [1] -14.3% | [2] 0.1% | [3] 16.4% | [4] -25.4% | [5] -6.8% | [6] 19.7%

CCOC(=O)c1cc(-n2nnc3ccccc32)cn1C
inactive: [1] -4.7% | [2] -23.4% | [3] 0.35% | [4] -3.6% | [5] 19.4% | [6] -0.65%

COC(=O)/C=C/CCOS(C)(=O)=O
inactive: [1] 9.6% | [2] -35% | [3] 0.55% | [4] -39% | [5] -3.25% | [6] 16.5%

CC1c2c(cc(=O)n(C)c2O)C(=O)N1C (configuration not stated)
inactive: [1] 2.15% | [2] 0.7% | [3] -7.85% | [4] -6.2% | [5] -9% | [6] -2.85%

OC(COc1ccc2ccccc2c1)COc1ccc2ccccc2c1
inactive: [1] -8.55% | [2] -22.1% | [3] -7.85% | [4] -16.3% | [5] -11.6% | [6] -5.8%

COC(=O)C1(C)C=CC(=O)C2(C)C1C(O)C1OC3CC(c4ccoc4)C(C)=C3C1(C)C2CC(=O)O (configuration not stated)
inactive: [1] 19.9% | [2] -7% | [3] 20.1% | [4] 12.4% | [5] 10.8% | [6] -21.3%
